# In PubChem BioAssay AID1159580 (chemical genetic matrix, 2015):
# In all, about 5,500 compounds went through this assay and about 2,000 (36%) were called active. Another 18% or so got no clear call; they are omitted. The list shows a part of the results. Unmarked numbers belong to inactive results. Cut-off read from the data, not from the text of the source: active = normalized growth mostly below about 0.91 (no sharp cut-off); inconclusive = no clear call, values can overlap the other calls; inactive = mostly above about 0.92.
# Test: chemical genetic growth profiling, strain panel (AID 1159580);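 note: tested at 20 µM; growth read once vehicle control cultures reached saturation at 30 °C; 1 = growth at the plate median or of vehicle wells; lower values mean less growth of the strain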
# Conditions: growth OD
# [1] = S. cerevisiae deletion strains, locus YAL013W, strain DEP1, stronger effect = lower value
# [2] = S. cerevisiae deletion strains, locus YBR229C, strain ROT2, stronger effect = lower value
# [3] = S. cerevisiae deletion strains, locus YDL101C, strain DUN1, stronger effect = lower value
# [4] = S. cerevisiae deletion strains, locus YDR150W, strain NUM1, stronger effect = lower value
# [5] = S. cerevisiae deletion strains, locus YEL061C, strain CIN8, stronger effect = lower value
# [6] = S. cerevisiae deletion strains, locus YGR078C, strain PAC10, stronger effect = lower value
# [7] = S. cerevisiae deletion strains, locus YHR030C, strain SLT2, stronger effect = lower value
# [8] = S. cerevisiae deletion strains, locus YHR087W, strain rtc3, stronger effect = lower value
# [9] = S. cerevisiae deletion strains, locus YJL187C, strain SWE1, stronger effect = lower value
# [10] = S. cerevisiae deletion strains, locus YJR043C, strain POL32, stronger effect = lower value
# [11] = S. cerevisiae deletion strains, locus YJR075W, strain HOC1, stronger effect = lower value
# [12] = S. cerevisiae deletion strains, locus YKL190W, strain CNB1, stronger effect = lower value
# [13] = S. cerevisiae deletion strains, locus YLR039C, strain RIC1, stronger effect = lower value
# [14] = S. cerevisiae deletion strains, locus YLR058C, strain SHM2 (second series), stronger effect = lower value
# [15] = S. cerevisiae deletion strains, locus YLR085C, strain ARP6, stronger effect = lower value
# [16] = S. cerevisiae deletion strains, locus YLR262C, strain YPT6, stronger effect = lower value
# [17] = S. cerevisiae deletion strains, locus YML094W, strain GIM5, stronger effect = lower value
# [18] = S. cerevisiae deletion strains, locus YMR219W, strain ESC1, stronger effect = lower value
# [19] = S. cerevisiae deletion strains, locus YMR263W, strain SAP30, stronger effect = lower value
# [20] = S. cerevisiae deletion strains, locus YNL153C, strain GIM3, stronger effect = lower value
# [21] = S. cerevisiae deletion strains, locus YNL298W, strain CLA4 (second series), stronger effect = lower value
# [22] = S. cerevisiae deletion strains, locus YNL322C, strain KRE1, stronger effect = lower value
# [23] = S. cerevisiae deletion strains, locus YNR030W, strain Alg12, stronger effect = lower value
# [24] = S. cerevisiae deletion strains, locus YOL006C, strain TOP1, stronger effect = lower value
# [25] = S. cerevisiae deletion strains, locus YPL055C, strain LGE1, stronger effect = lower value
# [26] = S. cerevisiae deletion strains, locus YPL241C, strain CIN2, stronger effect = lower value
# [27] = S. cerevisiae deletion strains, locus YPR135W, strain CTF4, stronger effect = lower value
# [28] = S. cerevisiae strains, strain wild type, stronger effect = lower value
# [29] = S. cerevisiae deletion strains, locus YCL061C, strain MRC1, stronger effect = lower value
smiles,measurement,setting,value
CSc1ncc(C#N)c2nc(-c3ccc(N(C)C)cc3)nn12,normalized growth,[1],1.01
same,normalized growth,[2],0.991
same,normalized growth,[3],0.974
same,normalized growth,[4],0.966
same,normalized growth,[5],1
same,normalized growth,[6],0.983
same,normalized growth,"S. cerevisiae deletion strains, locus YGR229C, strain SMI1, stronger effect = lower value",1
same,normalized growth,[7],1
same,normalized growth,[8],1.05
same,normalized growth,[9],1.01
same,normalized growth,[10],0.975
same,normalized growth,[11],0.994
same,normalized growth,[12],1.01
same,normalized growth,[13],1.08
same,normalized growth,[14],1.02
same,normalized growth,[15],1.02
same,normalized growth,[16],1.09
same,normalized growth,[17],1.05
same,normalized growth,[18],1.01
same,normalized growth,[19],1.01
same,normalized growth,[20],0.985
same,normalized growth,[21],1.04
same,normalized growth,[22],1
same,normalized growth,[23],1.03
same,normalized growth,[24],1.04
same,normalized growth,[25],1.01
same,normalized growth,[26],1.01
same,normalized growth,[27],0.968
same,normalized growth,[28],1
Fc1cc(F)cc(COc2cc(Cl)cc(Cl)c2)c1,normalized growth,[1],1
same,normalized growth,[2],0.987
same,normalized growth,[29],0.96
same,normalized growth,[3],1.01
same,normalized growth,"S. cerevisiae deletion strains, locus YDL134C, strain PPH21, stronger effect = lower value",0.992
same,normalized growth,[4],0.885
same,normalized growth,[5],1.01
same,normalized growth,[6],0.96
same,normalized growth,[7],0.522 (active)
same,normalized growth,[8],0.959
same,normalized growth,[9],0.968
same,normalized growth,[10],0.985
same,normalized growth,[11],0.913
same,normalized growth,[12],0.967
same,normalized growth,[13],1.01
same,normalized growth,[14],0.972
same,normalized growth,[15],0.822
same,normalized growth,[16],0.943
same,normalized growth,[17],1.01
same,normalized growth,[18],0.984
same,normalized growth,[19],0.97
same,normalized growth,"S. cerevisiae deletion strains, locus YMR307W, strain GAS1, stronger effect = lower value",0.739
same,normalized growth,[20],1
same,normalized growth,[21],0.919
same,normalized growth,[22],0.987
same,normalized growth,[23],0.928
same,normalized growth,[24],0.8
same,normalized growth,[25],0.922
same,normalized growth,[26],0.832 (active)
same,normalized growth,[27],0.886
same,normalized growth,[28],0.96
OC(COc1ccc(F)cc1)(c1ccc(Cl)cc1)c1ccc(Cl)cc1,normalized growth,"S. cerevisiae deletion strains, locus YAR019C, strain CDC15, stronger effect = lower value",0.991
same,normalized growth,"S. cerevisiae deletion strains, locus YBL105C, strain PKC1, stronger effect = lower value",0.985
same,normalized growth,"S. cerevisiae deletion strains, locus YBR135W, strain CKS1, stronger effect = lower value",0.984
same,normalized growth,"S. cerevisiae deletion strains, locus YBR136W, strain MEC1, stronger effect = lower value",1
same,normalized growth,"S. cerevisiae deletion strains, locus YBR160W, strain CDC28, stronger effect = lower value",0.982
same,normalized growth,"S. cerevisiae deletion strains, locus YDL017W, strain CDC7, stronger effect = lower value",0.988
same,normalized growth,"S. cerevisiae deletion strains, locus YDL028C, strain MPS1, stronger effect = lower value",0.985
same,normalized growth,[3],0.974
same,normalized growth,"S. cerevisiae deletion strains, locus YDL108W, strain KIN28, stronger effect = lower value",0.978
same,normalized growth,"S. cerevisiae deletion strains, locus YDL132W, strain cdc53, stronger effect = lower value",0.987
same,normalized growth,"S. cerevisiae deletion strains, locus YDL214C, strain PRR2, stronger effect = lower value",0.985
same,normalized growth,"S. cerevisiae deletion strains, locus YDR052C, strain DBF4, stronger effect = lower value",0.989
same,normalized growth,"S. cerevisiae deletion strains, locus YDR054C, strain cdc34, stronger effect = lower value",0.993
same,normalized growth,"S. cerevisiae deletion strains, locus YDR226W, strain ADK1, stronger effect = lower value",0.983
same,normalized growth,"S. cerevisiae deletion strains, locus YDR477W, strain SNF1, stronger effect = lower value",0.996
same,normalized growth,"S. cerevisiae deletion strains, locus YER123W, strain YCK3, stronger effect = lower value",0.96
same,normalized growth,"S. cerevisiae deletion strains, locus YER133W, strain GLC7, stronger effect = lower value",0.987
same,normalized growth,"S. cerevisiae deletion strains, locus YFL009W, strain cdc4, stronger effect = lower value",0.993
same,normalized growth,"S. cerevisiae deletion strains, locus YFL029C, strain CAK1, stronger effect = lower value",0.988
same,normalized growth,"S. cerevisiae deletion strains, locus YFR003C, strain YPI1, stronger effect = lower value",0.989
same,normalized growth,"S. cerevisiae deletion strains, locus YFR019W, strain FAB1, stronger effect = lower value",1
same,normalized growth,"S. cerevisiae deletion strains, locus YFR028C, strain CDC14, stronger effect = lower value",0.986
same,normalized growth,"S. cerevisiae deletion strains, locus YGR040W, strain KSS1, stronger effect = lower value",0.981
same,normalized growth,"S. cerevisiae deletion strains, locus YGR052W, strain FMP48, stronger effect = lower value",1.08
same,normalized growth,"S. cerevisiae deletion strains, locus YGR092W, strain DBF2, stronger effect = lower value",0.962
same,normalized growth,[7],1.07
same,normalized growth,"S. cerevisiae deletion strains, locus YHR079C, strain IRE1, stronger effect = lower value",1.08
same,normalized growth,"S. cerevisiae deletion strains, locus YHR082C, strain KSP1, stronger effect = lower value",1.07
same,normalized growth,"S. cerevisiae deletion strains, locus YHR205W, strain SCH9, stronger effect = lower value",0.964
same,normalized growth,"S. cerevisiae deletion strains, locus YIL147C, strain SLN1, stronger effect = lower value",0.98
same,normalized growth,"S. cerevisiae deletion strains, locus YJL095W, strain BCK1, stronger effect = lower value",1.08
same,normalized growth,"S. cerevisiae deletion strains, locus YJL128C, strain PBS2, stronger effect = lower value",0.939
same,normalized growth,"S. cerevisiae deletion strains, locus YJL157C, strain FAR1, stronger effect = lower value",0.988
same,normalized growth,"S. cerevisiae deletion strains, locus YJR016C, strain ILV3, stronger effect = lower value",0.984
same,normalized growth,"S. cerevisiae deletion strains, locus YJR066W, strain TOR1 (second series), stronger effect = lower value",0.971
same,normalized growth,"S. cerevisiae deletion strains, locus YJR066W, strain TOR1, stronger effect = lower value",1.12
same,normalized growth,"S. cerevisiae deletion strains, locus YKL048C, strain ELM1, stronger effect = lower value",0.984
same,normalized growth,"S. cerevisiae deletion strains, locus YKL067W, strain YNK1, stronger effect = lower value",0.988
same,normalized growth,"S. cerevisiae deletion strains, locus YKL101W, strain HSL1, stronger effect = lower value",0.98
same,normalized growth,"S. cerevisiae deletion strains, locus YKL193C, strain SDS22, stronger effect = lower value",0.991
same,normalized growth,"S. cerevisiae deletion strains, locus YKL203C, strain TOR2, stronger effect = lower value",1.08
same,normalized growth,"S. cerevisiae deletion strains, locus YLR113W, strain HOG1, stronger effect = lower value",0.957
same,normalized growth,"S. cerevisiae deletion strains, locus YLR133W, strain CKI1, stronger effect = lower value",0.989
same,normalized growth,"S. cerevisiae deletion strains, locus YLR403W, strain SFP1, stronger effect = lower value",1
same,normalized growth,"S. cerevisiae deletion strains, locus YML070W, strain DAK1, stronger effect = lower value",0.99
same,normalized growth,"S. cerevisiae deletion strains, locus YMR001C, strain CDC5, stronger effect = lower value",0.984
same,normalized growth,"S. cerevisiae deletion strains, locus YMR205C, strain PFK2 (second series), stronger effect = lower value",0.995
same,normalized growth,"S. cerevisiae deletion strains, locus YMR277W, strain FCP1, stronger effect = lower value",0.992
same,normalized growth,"S. cerevisiae deletion strains, locus YNL006W, strain LST8, stronger effect = lower value",0.998
same,normalized growth,"S. cerevisiae deletion strains, locus YNL020C, strain ARK1, stronger effect = lower value",0.988
same,normalized growth,"S. cerevisiae deletion strains, locus YNL161W, strain CBK1, stronger effect = lower value",0.988
same,normalized growth,"S. cerevisiae deletion strains, locus YNL183C, strain NPR1, stronger effect = lower value",1.09
same,normalized growth,"S. cerevisiae deletion strains, locus YNL207W, strain RIO2, stronger effect = lower value",0.997
same,normalized growth,"S. cerevisiae deletion strains, locus YNL222W, strain SSU72, stronger effect = lower value",0.991
same,normalized growth,"S. cerevisiae deletion strains, locus YNL307C, strain MCK1 (second series), stronger effect = lower value",0.981
same,normalized growth,"S. cerevisiae deletion strains, locus YOL078W, strain AVO1, stronger effect = lower value",0.994
same,normalized growth,"S. cerevisiae deletion strains, locus YOL136C, strain PFK27, stronger effect = lower value",0.966
same,normalized growth,"S. cerevisiae deletion strains, locus YOR061W, strain CKA2, stronger effect = lower value",0.988
same,normalized growth,"S. cerevisiae deletion strains, locus YOR119C, strain RIO1, stronger effect = lower value",1.02
same,normalized growth,"S. cerevisiae deletion strains, locus YOR231W, strain MKK1, stronger effect = lower value",1.06
same,normalized growth,"S. cerevisiae deletion strains, locus YOR329C, strain SCD5, stronger effect = lower value",0.984
same,normalized growth,"S. cerevisiae deletion strains, locus YPL031C, strain PHO85, stronger effect = lower value",0.981
same,normalized growth,"S. cerevisiae deletion strains, locus YPL153C, strain RAD53, stronger effect = lower value",0.984
same,normalized growth,"S. cerevisiae deletion strains, locus YPL204W, strain HRR25, stronger effect = lower value",0.986
same,normalized growth,"S. cerevisiae deletion strains, locus YPL209C, strain IPL1, stronger effect = lower value",0.992
same,normalized growth,"S. cerevisiae deletion strains, locus YPL256C, strain CLN2, stronger effect = lower value",1.07
same,normalized growth,"S. cerevisiae deletion strains, locus YPR025C, strain CCL1, stronger effect = lower value",0.992
same,normalized growth,"S. cerevisiae deletion strains, locus YPR106W, strain ISR1, stronger effect = lower value",0.983
same,normalized growth,"S. cerevisiae deletion strains, locus YPR111W, strain DBF20, stronger effect = lower value",0.984
same,normalized growth,"S. cerevisiae deletion strains, strain NNK1, stronger effect = lower value",0.992
same,normalized growth,"S. cerevisiae deletion strains, strain TSCII, stronger effect = lower value",0.991
O=S(=O)(Oc1ccc(OCc2ccccc2)cc1)c1cc(Cl)cc(Cl)c1,normalized growth,[1],1.01
same,normalized growth,[2],1.01
same,normalized growth,[29],1.01
same,normalized growth,[3],0.987
same,normalized growth,[4],1
same,normalized growth,[5],0.959
same,normalized growth,[6],1
same,normalized growth,[7],0.881
same,normalized growth,[8],0.983
same,normalized growth,[9],1
same,normalized growth,[10],1.01
same,normalized growth,[11],1.01
same,normalized growth,[13],1.01
same,normalized growth,[14],1.01
same,normalized growth,[15],0.943
same,normalized growth,[16],0.985
same,normalized growth,[17],0.966
same,normalized growth,[18],0.993
same,normalized growth,[19],1.01
same,normalized growth,[20],0.998
same,normalized growth,[21],1.01
same,normalized growth,[22],1
same,normalized growth,[23],0.998
same,normalized growth,[24],0.779
same,normalized growth,[25],0.969
same,normalized growth,[26],1
same,normalized growth,[27],0.988
same,normalized growth,[28],1
